# Experimental data reported in paper PMC6212833.
# Whole data set: some 2,000 compounds, median “B-score” near -0.0024, cut for the highest 2% near 4. The list comes from a sample in which the highest values are over-represented; it also holds similar structures and randomly drawn compounds.
# Test system: Balamuthia mandrillaris (ATCC PRA-291) trophozoites, axenic culture
# Test: primary screen, b score
# Details: 20 µM
# In short: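 Trophozoites (3,000/well) in axenic medium exposed to library drugs at 20 µM in 0.2% DMSO for 72 h; viability by CellTiter Glo luminescence at 2, 4 and 8 h. Controls: vehicle and freeze-thaw amoeba lysate; B-score corrects row, column and edge effects.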
row,Compound,B-score
1,Cc1scc2c1N(C(=O)CN1CCN(C)CC1)c1ccccc1NC2=O,-4.76
2,N#Cc1nn(-c2c(Cl)cc(C(F)(F)F)cc2Cl)c(N)c1S(=O)C(F)(F)F (stereo not drawn),0.119
3,OC[C@@H]1CC[C@H](n2cnc3c(O)ncnc32)O1,0.384
4,C#C[C@]1(O)CC[C@H]2[C@@H]3CCC4=CC(=O)CC[C@@H]4[C@H]3CC[C@@]21C,5.5
5,C#C[C@]1(O)CCC2C3CCC4=CC(=O)CC[C@@H]4C3CCC21CC (stereo partly drawn),-1.87
6,C#C[C@]1(O)CCC2C3CCC4=CC(=O)CC[C@@H]4C3CC[C@@]21C (stereo partly drawn),0.0185
7,CO/N=C(\C(=O)N[C@@H]1C(=O)N2C(C(=O)O)=C(CSc3nc(=O)c(=O)[nH]n3C)CS[C@H]12)c1csc(N)n1,-0.496
8,CC(C[N+](C)(C)C)OC(N)=O (stereo not drawn),1.72
9,CC(=O)[C@H]1CCC2C3CC=C4C[C@@H](O)CC[C@]4(C)C3CC[C@@]21C (stereo partly drawn),-1.35
10,N=C(N)c1ccc(N=NNc2ccc(C(=N)N)cc2)cc1,9.37
11,Nc1c2ccccc2nc2ccccc12,-0.407
12,CC(=O)c1ccc2c(c1)N(CCCN(C)C)c1ccccc1S2,0.888
13,COc1cc(C(=O)NCCCCCC(=O)O)cc(OC)c1OC,-2.61
14,CC1=C(/C=C/C(C)=C/C=C/C(C)=C\C(=O)O)C(C)(C)CCC1,1.46
15,NC(=O)c1cc[n+](CC2=C(C(=O)O)N3C(=O)[C@@H](NC(=O)Cc4cccs4)[C@H]3SC2)cc1,0.071
16,CCC(C)n1ncn(-c2ccc(N3CCN(c4ccc(OCC5COC(Cn6cncn6)(c6ccc(Cl)cc6Cl)O5)cc4)CC3)cc2)c1=O (stereo not drawn),-1.07
17,CC(C)N1CCN(c2ccc(OC[C@H]3CO[C@](Cn4cncn4)(c4ccc(Cl)cc4Cl)O3)cc2)CC1,2.03
18,CCC(C)n1ncn(-c2ccc(N3CCN(c4ccc(OC[C@H]5CO[C@](Cn6cncn6)(c6ccc(Cl)cc6Cl)O5)cc4)CC3)cc2)c1=O (stereo partly drawn),5.45
19,O=c1[nH]c(=O)c2ccccc2o1,1.88
20,C(=C\c1ccccc1)/CN1CCN(C(c2ccccc2)c2ccccc2)CC1 [255681-L2],0.414
21,Cc1cn[nH]c1 [285621-L4],2.94
22,Cc1cc(-c2ccc(/N=N/c3ccc4c(S(=O)(=O)O)cc(S(=O)(=O)O)c(N)c4c3O)c(C)c2)ccc1/N=N/c1ccc2c(S(=O)(=O)O)cc(S(=O)(=O)O)c(N)c2c1O,11
23,CN(C)CC(c1ccc(O)cc1)C1(O)CCCCC1 (stereo not drawn),-2.24
24,Nc1nc(O)c2nc(CNc3ccc(C(=O)N[C@@H](CCC(=O)O)C(=O)O)cc3)cnc2n1 [131189-L3],-0.599
25,C[N+](C)(C)CCOP(=O)([O-])OP(=O)(O)OC[C@H]1O[C@@H](n2ccc(N)nc2=O)[C@H](O)[C@@H]1O,-1.73
26,CN(C)c1ccc(C(=C2C=CC(=[N+](C)C)C=C2)c2ccc(N(C)C)cc2)cc1,9.22

row,Compound,B-score
1,O=C(OOC(=O)c1ccccc1)c1ccccc1,-0.0136
2,CC(C)(C)CC(C)(C)c1cc(Cc2cc(C(C)(C)CC(C)(C)C)cc(-n3nc4ccccc4n3)c2O)c(O)c(-n2nc3ccccc3n2)c1,-1.88
3,Cc1ccc(-c2ncc(Cl)cc2-c2ccc(S(C)(=O)=O)cc2)cn1,2.78
4,Cc1nc2n(c(=O)c1CCN1CCC(c3noc4cc(F)ccc34)CC1)CCC[C@H]2O,0.893
5,OCC(S)CS (stereo not drawn),8.18
6,CC(O)Cn1cnc2c1c(=O)n(C)c(=O)n2C (stereo not drawn),-3.33
7,NS(=O)(=O)c1cc(C2(O)NC(=O)c3ccccc32)ccc1Cl (stereo not drawn),0.358
8,O[C@H]1[C@H](O)[C@@H](O)[C@H](O)[C@@H](O)[C@H]1O,-1.95
9,CC(C)/N=C(N)/N=C(\N)Nc1ccc(Cl)cc1 [131550-L3],-1.38
10,CC(C)/N=C(N)/N=C(\N)Nc1ccc(Cl)cc1 [131550-L2],0.326
11,N=C(NCCCCCCNC(=N)NC(=N)Nc1ccc(Cl)cc1)NC(=N)Nc1ccc(Cl)cc1,20.8
12,Cc1cccc(C)c1NC(=O)C(C)N (stereo not drawn),0.0863
13,CC[C@@H](CO)NC(=O)[C@@H]1C=C2c3cccc4c3c(cn4C)C[C@H]2N(C)C1 [756841-L1],0.825
14,CC(=O)Oc1cc2c(s1)CCN([C@H](C(=O)C1CC1)c1ccccc1F)C2,0.0184
15,CN[C@@H]1[C@@H](O[C@H]2O[C@H](CO)[C@@H](N)[C@H](O)[C@H]2O)O[C@H]2C[C@@H](N)[C@H](O[C@H]3[C@H](O)[C@@H](O)[C@H](N)C[C@@H]3N)O[C@@H]2[C@@H]1O,-1.36
16,O=C(O)c1ccccc1-c1c2cc(I)c(=O)c(I)c-2oc2c(I)c(O)c(I)cc12,14.8
17,N[C@@H]1[C@H]2CN(c3nc4c(cc3F)c(=O)c(C(=O)O)cn4-c3ccc(F)cc3F)C[C@@H]12,-1.05
18,C#C[C@]1(O)CCC2C3CCc4cc(OC)ccc4C3CC[C@@]21C (stereo partly drawn),-0.0352
19,COc1cc2c(cc1OC)C(=O)C(CC1CCN(Cc3ccccc3)CC1)C2 (stereo not drawn),-0.41
20,c1ccc2c(c1)Nc1ccccc1S2,0.971
21,CC(=O)N[C@@H]1[C@@H](C(O)[C@H](O)CO)O[C@](O)(C(=O)O)C[C@@H]1O (stereo partly drawn),-1.13
22,Cc1nc(Nc2ncc(C(=O)Nc3c(C)cccc3Cl)s2)cc(N2CCN(CCO)CC2)n1 [756746-L1],8.3
23,Cc1nc(Nc2ncc(C(=O)Nc3c(C)cccc3Cl)s2)cc(N2CCN(CCO)CC2)n1 [756746-L2],1.19
24,C[C@H]1O[C@@H](O[C@H]2[C@@H](O)C[C@H](O[C@H]3[C@@H](O)C[C@H](O[C@H]4CC[C@@]5(C)[C@H](CC[C@@H]6[C@@H]5CC[C@]5(C)[C@@H](C7=CC(=O)OC7)CC[C@]65O)C4)O[C@@H]3C)O[C@@H]2C)C[C@H](O)[C@@H]1O,-0.38
25,CC(=O)Oc1ccccc1C(=O)Nc1ncc([N+](=O)[O-])s1,-0.287
26,C=C1CC2C(CC[C@]3(C)C(=O)CCC23)[C@@]2(C)C=CC(=O)C=C12 (stereo partly drawn),-0.0158

row,Compound,B-score
1,C=C1C[C@@H]2[C@H](CC[C@]3(C)C(=O)CC[C@@H]23)[C@@]2(C)C=CC(=O)C=C12,7.82
2,C[C@]12CC[C@H](O)CC1=CCC1C2CC[C@]2(C)C(=O)CC[C@@H]12 (stereo partly drawn),0.449
3,CCN1CCN(c2cc3c(cc2F)c(=O)c(C(=O)O)cn3C2CC2)CC1,-2.37
4,CO/N=C(\C(=O)N[C@@H]1C(=O)N2C(C(=O)O)=C(COC(C)=O)CS[C@H]12)c1csc(N)n1,2.94
5,N[C@@H](Cc1ccccc1)C(=O)O,-1.27
6,C#CC1(O)CCC2C3CCC4=C/C(=N/O)CCC4C3CCC21CC (stereo not drawn),-0.44
7,CC(C)(O)c1ccccc1CC[C@@H](SCC1(CC(=O)O)CC1)c1cccc(/C=C/c2ccc3ccc(Cl)cc3n2)c1,-1.02
8,Oc1c(Cl)cc(Cl)cc1Sc1cc(Cl)cc(Cl)c1O,-2.1
9,CC(=O)OCC1=C(C(=O)O)N2C(=O)[C@@H](NC(=O)Cc3cccs3)[C@H]2SC1,4.7
10,CC(=O)OCC1=C(C(=O)O)N2C(=O)[C@@H](NC(=O)CC#N)[C@H]2SC1,-1.27
11,CC(=O)OCC1=C(C(=O)O)N2C(=O)[C@@H](NC(=O)CSc3ccncc3)[C@H]2SC1,-1.22
12,Cc1cn([C@H]2C[C@H](N=[N+]=[N-])[C@@H](CO)O2)c(=O)[nH]c1=O [735592-L3],-1.48
13,CC(C)(C)NC(=O)[C@H]1C[C@@H]2CCCC[C@@H]2CN1C[C@@H](O)[C@H](Cc1ccccc1)NC(=O)[C@@H](CC(N)=O)NC(=O)c1ccc2ccccc2n1,-1.24
14,NC[C@@H]1O[C@H](O[C@@H]2[C@@H](CO)OC(O[C@@H]3[C@@H](O)[C@H](N)C[C@H](N)[C@H]3OC3O[C@H](CN)[C@@H](O)[C@H](O)[C@H]3N)[C@@H]2O)[C@H](N)[C@@H](O)[C@@H]1O (stereo partly drawn),0.82
15,CC[C@H]1OC(=O)[C@H](C)[C@@H](O[C@H]2C[C@@](C)(OC)[C@@H](O)[C@H](C)O2)[C@H](C)[C@@H](O[C@@H]2O[C@H](C)C[C@H](N(C)C)[C@H]2O)[C@](C)(O)C[C@@H](C)/C(=N\OCOCCOC)[C@H](C)[C@@H](O)[C@]1(C)O,0.27
16,CCC1=C(C)CN(C(=O)NCCc2ccc(S(=O)(=O)NC(=O)N[C@H]3CC[C@H](C)CC3)cc2)C1=O,1.92
17,CC(C)c1nc(N(C)S(C)(=O)=O)nc(-c2ccc(F)cc2)c1/C=C/[C@@H](O)C[C@@H](O)CC(=O)O,3.13
18,COCc1c(C(C)C)nc(C(C)C)c(/C=C/[C@@H](O)C[C@@H](O)CC(=O)O)c1-c1ccc(F)cc1,13.3
19,O=C(O)C[C@H](O)C[C@H](O)/C=C/c1c(C2CC2)nc2ccccc2c1-c1ccc(F)cc1,-0.609
20,CC(C)NC[C@H](O)COc1cccc2ccccc12,-4.66
21,CC(C)NCC(O)COc1cccc2ccccc12 (stereo not drawn),0.797
22,CC[N+](CC)(CC)CCOc1cccc(OCC[N+](CC)(CC)CC)c1OCC[N+](CC)(CC)CC,5.36
23,CC(Cc1ccccc1)(NC(=O)CN)c1ccccc1 (stereo not drawn),1.27
24,CC[C@H]1CN2CCC1C[C@@H]2[C@@H](O)c1ccnc2ccc(OC)cc12 (stereo partly drawn),0.0568
25,CCCCC1(COC(=O)CCC(=O)O)C(=O)N(c2ccccc2)N(c2ccccc2)C1=O,-1.04
26,O=C1CC[C@@H](N2C(=O)c3ccccc3C2=O)C(=O)N1,-1.22
